Source: PMC7862700, “An all-to-all approach to the identification of sequence-specific readers for epigenetic DNA modifications on cytosine”

How the values were obtained:
Assay in all cases: DAPPL (digital affinity profiling via proximity ligation, sequencing); 10 mM Tris-HCl pH 7.5, 50 mM NaCl, 1 mM DTT, 4% glycerol, room temperature, 30 min; GST-TFs on glutathione beads, 16-mer random dsDNA library, 0.1% formaldehyde crosslink after washing; high values mean tight binding
Settings in all cases: protein: recombinant; tags: N-terminal GST; dsDNA, one strand shown
FEV = molecular target: T1, FEV (Homo sapiens, UniProt Q99581 1-238)
T1 sequence: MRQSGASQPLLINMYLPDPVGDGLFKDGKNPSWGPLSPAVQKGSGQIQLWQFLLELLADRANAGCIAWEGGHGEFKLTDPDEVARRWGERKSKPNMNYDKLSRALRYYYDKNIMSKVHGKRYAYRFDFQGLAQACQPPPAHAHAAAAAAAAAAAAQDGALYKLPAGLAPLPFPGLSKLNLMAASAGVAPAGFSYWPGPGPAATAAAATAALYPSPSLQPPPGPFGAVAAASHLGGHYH
Procedure, shortened: (§1)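 Yeast served to express human transcription factors as GST fusions, which were then captured on glutathione beads and labelled with DNA barcodes. Pooled with a tag-only sample, they were incubated with 200 nmole of a 16-mer random double-stranded DNA library for 30 min at room temperature in Tris/NaCl/DTT/glycerol buffer, washed, crosslinked with 0.1% formaldehyde, ligated by proximity, amplified by PCR and sequenced. Dividing each hexamer's read frequency for a factor by its frequency for the tag-only sample gives the binding signal.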

ETV5 = ETV5 (Homo sapiens, UniProt P41161 1-510)
Sequence of ETV5 (P41161 whole entry): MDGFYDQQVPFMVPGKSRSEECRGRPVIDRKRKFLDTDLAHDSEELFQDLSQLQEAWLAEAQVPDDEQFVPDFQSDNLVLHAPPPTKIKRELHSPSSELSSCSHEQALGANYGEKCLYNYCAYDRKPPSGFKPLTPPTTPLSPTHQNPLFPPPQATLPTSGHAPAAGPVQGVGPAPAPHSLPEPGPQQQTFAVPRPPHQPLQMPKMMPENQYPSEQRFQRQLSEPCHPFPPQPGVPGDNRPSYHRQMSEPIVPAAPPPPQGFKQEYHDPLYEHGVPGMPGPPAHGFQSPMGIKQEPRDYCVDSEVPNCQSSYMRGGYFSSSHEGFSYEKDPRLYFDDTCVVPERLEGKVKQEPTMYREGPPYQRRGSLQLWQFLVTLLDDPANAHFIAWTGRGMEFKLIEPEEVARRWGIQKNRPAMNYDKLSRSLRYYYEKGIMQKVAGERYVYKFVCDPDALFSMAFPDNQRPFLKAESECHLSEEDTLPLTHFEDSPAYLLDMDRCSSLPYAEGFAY
Procedure, shortened: as §1

SPIC = molecular target: T2, SPIC (Homo sapiens, UniProt Q8N5J4 1-248)
T2 sequence: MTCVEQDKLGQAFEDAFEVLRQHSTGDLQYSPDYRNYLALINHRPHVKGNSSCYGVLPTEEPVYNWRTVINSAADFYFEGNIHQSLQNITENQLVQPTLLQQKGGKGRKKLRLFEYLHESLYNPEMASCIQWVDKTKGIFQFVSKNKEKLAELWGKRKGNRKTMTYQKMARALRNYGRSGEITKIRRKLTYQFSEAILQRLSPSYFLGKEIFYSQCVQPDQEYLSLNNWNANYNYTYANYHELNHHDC
Procedure, shortened: as §1

ELF4 = ELF4 (Homo sapiens, UniProt Q99607 1-663)
Sequence of ELF4 (Q99607 whole entry): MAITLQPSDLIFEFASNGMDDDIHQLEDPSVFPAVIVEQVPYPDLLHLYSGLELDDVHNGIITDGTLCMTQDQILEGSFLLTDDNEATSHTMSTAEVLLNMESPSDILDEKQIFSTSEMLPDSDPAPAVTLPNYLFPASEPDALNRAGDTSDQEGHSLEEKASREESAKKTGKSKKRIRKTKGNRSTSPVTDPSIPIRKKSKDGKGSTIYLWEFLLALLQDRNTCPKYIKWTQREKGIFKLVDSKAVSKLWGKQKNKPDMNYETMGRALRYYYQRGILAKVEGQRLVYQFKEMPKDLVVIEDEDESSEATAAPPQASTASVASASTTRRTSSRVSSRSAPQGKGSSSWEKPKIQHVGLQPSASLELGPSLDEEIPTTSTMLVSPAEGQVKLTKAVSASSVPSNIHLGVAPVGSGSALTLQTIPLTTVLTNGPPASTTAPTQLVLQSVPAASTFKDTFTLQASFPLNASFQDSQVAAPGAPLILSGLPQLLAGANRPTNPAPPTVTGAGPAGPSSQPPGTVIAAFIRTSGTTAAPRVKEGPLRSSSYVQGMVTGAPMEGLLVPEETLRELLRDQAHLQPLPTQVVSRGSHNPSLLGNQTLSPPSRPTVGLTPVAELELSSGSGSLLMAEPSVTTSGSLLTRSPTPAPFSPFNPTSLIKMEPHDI
Procedure, shortened: as §1

ELK4 = molecular target: T3, ELK4 (Homo sapiens, UniProt P28324-2 1-405)
T3 sequence: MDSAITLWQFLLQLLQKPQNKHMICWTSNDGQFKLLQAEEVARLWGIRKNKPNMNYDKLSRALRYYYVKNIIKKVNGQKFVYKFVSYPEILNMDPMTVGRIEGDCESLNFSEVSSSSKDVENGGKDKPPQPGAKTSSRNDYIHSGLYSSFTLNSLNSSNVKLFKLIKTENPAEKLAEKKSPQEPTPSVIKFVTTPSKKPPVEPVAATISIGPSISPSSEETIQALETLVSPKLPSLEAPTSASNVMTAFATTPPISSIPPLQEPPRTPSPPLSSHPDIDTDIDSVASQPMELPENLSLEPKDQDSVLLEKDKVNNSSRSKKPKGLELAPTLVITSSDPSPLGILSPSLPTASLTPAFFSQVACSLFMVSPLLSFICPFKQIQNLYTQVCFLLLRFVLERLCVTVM
Procedure, shortened: as §1

ETV2 = molecular target: T4, ETV2 (Homo sapiens, UniProt O00321 1-342)
T4 sequence: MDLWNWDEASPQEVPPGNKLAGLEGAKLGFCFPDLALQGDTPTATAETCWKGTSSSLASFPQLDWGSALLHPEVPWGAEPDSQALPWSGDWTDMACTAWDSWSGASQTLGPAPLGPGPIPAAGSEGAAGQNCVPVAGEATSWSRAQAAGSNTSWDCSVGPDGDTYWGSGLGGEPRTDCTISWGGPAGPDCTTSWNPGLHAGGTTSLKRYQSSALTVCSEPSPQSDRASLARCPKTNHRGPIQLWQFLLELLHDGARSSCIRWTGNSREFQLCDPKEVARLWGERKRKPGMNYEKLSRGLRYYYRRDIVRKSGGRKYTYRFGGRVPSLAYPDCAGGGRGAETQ
Procedure, shortened: as §1

ELF3 = molecular target: T5, ELF3 (Homo sapiens, UniProt P78545 1-371)
T5 sequence: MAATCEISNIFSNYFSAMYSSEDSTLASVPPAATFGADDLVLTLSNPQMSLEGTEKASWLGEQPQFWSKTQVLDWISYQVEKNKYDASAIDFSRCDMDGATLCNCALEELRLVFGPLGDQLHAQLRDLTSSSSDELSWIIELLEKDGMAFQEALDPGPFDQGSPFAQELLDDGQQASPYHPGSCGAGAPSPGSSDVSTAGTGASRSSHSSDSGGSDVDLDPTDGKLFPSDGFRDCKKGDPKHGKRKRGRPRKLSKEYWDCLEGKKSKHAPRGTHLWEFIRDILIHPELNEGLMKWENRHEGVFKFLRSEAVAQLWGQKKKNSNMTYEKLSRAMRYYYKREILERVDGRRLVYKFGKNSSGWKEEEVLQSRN
Procedure, shortened: as §1

ETV1 = ETV1 (Homo sapiens, UniProt P50549 1-477)
Sequence of ETV1 (P50549 whole entry): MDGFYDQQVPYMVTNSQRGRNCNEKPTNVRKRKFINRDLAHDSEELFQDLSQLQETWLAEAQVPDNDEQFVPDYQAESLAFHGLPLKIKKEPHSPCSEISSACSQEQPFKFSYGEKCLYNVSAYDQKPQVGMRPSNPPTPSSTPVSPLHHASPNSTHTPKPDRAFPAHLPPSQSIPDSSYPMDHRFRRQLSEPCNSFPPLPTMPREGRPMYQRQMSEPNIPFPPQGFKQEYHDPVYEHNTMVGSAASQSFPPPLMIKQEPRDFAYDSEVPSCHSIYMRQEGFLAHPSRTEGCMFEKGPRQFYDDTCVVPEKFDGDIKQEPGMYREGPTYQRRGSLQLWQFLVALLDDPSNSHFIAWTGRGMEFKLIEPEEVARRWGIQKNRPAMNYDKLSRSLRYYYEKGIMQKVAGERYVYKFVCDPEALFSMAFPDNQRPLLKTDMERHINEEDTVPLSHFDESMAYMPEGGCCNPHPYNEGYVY
Procedure, shortened: as §1

ERF = molecular target: T6, ERF (Homo sapiens, UniProt P50548 1-548)
T6 sequence: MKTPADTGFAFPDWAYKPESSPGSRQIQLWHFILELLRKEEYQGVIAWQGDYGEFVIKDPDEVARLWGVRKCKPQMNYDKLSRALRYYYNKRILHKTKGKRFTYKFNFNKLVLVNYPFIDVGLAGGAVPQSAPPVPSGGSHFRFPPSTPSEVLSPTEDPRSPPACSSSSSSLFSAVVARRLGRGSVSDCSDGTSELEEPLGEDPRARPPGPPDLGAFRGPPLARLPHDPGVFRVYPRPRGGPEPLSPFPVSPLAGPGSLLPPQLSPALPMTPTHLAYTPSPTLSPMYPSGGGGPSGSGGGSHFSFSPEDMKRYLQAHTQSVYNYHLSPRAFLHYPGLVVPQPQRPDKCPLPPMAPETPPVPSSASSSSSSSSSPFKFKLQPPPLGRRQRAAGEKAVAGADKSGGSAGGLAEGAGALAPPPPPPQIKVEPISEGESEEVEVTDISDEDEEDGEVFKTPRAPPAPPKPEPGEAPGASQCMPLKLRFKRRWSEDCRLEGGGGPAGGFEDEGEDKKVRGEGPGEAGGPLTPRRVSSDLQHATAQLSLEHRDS
Procedure, shortened: as §1

ETV3L = molecular target: T7, ETV3L (Homo sapiens, UniProt Q6ZN32 1-361)
T7 sequence: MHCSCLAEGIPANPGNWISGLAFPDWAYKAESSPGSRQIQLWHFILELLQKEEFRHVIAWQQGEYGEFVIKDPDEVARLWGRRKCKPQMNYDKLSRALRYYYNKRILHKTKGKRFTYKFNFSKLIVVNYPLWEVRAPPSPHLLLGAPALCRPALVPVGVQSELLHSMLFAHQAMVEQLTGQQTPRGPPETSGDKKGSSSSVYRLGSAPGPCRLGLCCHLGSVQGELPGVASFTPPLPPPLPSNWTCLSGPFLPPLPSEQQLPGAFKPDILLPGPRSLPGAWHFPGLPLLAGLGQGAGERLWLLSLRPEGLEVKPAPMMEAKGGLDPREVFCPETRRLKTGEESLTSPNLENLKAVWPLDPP
Procedure, shortened: as §1

ETS2 = molecular target: T8, ETS2 (Homo sapiens, UniProt P15036 1-469)
T8 sequence: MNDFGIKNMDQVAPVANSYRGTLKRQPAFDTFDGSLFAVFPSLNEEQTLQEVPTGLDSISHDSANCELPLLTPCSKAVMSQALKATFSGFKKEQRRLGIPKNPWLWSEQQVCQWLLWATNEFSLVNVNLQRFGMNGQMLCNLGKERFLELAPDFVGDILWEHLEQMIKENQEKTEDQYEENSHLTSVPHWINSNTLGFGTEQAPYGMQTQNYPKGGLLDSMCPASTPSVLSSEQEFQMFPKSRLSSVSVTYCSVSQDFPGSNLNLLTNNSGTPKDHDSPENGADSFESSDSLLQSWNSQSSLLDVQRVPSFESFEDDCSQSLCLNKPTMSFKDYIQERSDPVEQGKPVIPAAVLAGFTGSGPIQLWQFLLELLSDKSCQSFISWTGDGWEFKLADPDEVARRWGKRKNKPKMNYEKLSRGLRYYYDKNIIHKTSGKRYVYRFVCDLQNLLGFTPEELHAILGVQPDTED
Procedure, shortened: as §1

SPDEF = molecular target: T9, SPDEF (Homo sapiens, UniProt O95238 1-335)
T9 sequence: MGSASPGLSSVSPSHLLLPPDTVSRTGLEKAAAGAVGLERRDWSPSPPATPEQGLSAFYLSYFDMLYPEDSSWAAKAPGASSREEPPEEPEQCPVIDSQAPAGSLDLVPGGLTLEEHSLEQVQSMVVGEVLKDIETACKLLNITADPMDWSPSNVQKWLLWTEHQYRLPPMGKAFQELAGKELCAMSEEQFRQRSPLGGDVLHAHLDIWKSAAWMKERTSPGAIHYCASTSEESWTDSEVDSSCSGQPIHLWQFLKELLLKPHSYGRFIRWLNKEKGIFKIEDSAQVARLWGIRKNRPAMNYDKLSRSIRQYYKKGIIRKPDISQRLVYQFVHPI
Procedure, shortened: as §1

ETV7 = molecular target: T10, ETV7 (Homo sapiens, UniProt Q9Y603 1-341)
T10 sequence: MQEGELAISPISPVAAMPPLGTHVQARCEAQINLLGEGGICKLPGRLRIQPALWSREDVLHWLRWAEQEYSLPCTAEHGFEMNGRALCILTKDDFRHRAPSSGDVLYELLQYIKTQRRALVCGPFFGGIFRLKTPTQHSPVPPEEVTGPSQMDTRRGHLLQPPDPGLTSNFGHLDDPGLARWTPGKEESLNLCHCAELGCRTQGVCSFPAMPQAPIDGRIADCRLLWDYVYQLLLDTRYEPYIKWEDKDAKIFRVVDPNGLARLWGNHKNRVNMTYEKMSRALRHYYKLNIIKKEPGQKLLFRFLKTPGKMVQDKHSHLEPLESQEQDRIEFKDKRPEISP
Procedure, shortened: as §1

ELF5 = molecular target: T11, ELF5 (Homo sapiens, UniProt Q9UKW6-2 1-255)
T11 sequence: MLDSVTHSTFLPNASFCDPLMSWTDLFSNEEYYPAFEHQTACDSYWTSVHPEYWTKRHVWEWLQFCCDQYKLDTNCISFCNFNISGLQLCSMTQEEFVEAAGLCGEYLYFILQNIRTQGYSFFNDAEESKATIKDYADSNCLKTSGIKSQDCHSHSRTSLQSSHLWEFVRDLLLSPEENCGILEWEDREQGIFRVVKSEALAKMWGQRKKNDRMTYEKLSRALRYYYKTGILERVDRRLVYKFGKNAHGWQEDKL
Procedure, shortened: as §1

ETV3 = molecular target: T12, ETV3 (Homo sapiens, UniProt P41162-2 1-143)
T12 sequence: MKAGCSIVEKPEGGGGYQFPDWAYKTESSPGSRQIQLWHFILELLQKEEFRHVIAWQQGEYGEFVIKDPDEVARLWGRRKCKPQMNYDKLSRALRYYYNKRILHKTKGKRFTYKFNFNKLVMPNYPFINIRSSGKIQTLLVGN
Procedure, shortened: as §1

ETV6 = ETV6 (Homo sapiens, UniProt P41212 1-452)
Sequence of ETV6 (P41212 whole entry): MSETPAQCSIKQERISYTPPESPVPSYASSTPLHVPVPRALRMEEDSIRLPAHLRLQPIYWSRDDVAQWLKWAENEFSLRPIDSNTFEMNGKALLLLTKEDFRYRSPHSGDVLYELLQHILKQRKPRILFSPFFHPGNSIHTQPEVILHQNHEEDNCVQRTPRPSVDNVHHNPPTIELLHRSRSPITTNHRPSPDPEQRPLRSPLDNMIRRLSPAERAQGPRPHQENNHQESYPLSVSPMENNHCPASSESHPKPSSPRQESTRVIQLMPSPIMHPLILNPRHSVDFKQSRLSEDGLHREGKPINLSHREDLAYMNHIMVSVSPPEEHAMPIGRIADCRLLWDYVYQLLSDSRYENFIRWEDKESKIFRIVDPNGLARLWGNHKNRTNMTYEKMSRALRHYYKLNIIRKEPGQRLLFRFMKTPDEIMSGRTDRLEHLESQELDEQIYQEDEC
Procedure, shortened: as §1

**Q.** For CTGGTC, which binding signal (FEV) is on record?
**A.** 1.11 fold enrichment (6-mer frequency, TF over GST control)

**Q.** And the binding signal (ETV5)?
**A.** 1.22 fold enrichment (6-mer frequency, TF over GST control)

**Q.** And the binding signal (SPIC)?
**A.** 1.2 fold enrichment (6-mer frequency, TF over GST control)

**Q.** What about the binding signal (ELF4) of the same sequence?
**A.** 1.16 fold enrichment (6-mer frequency, TF over GST control)

**Q.** And the binding signal (ELK4)?
**A.** 1.19 fold enrichment (6-mer frequency, TF over GST control)

**Q.** And the binding signal (ETV2)?
**A.** 1.27 fold enrichment (6-mer frequency, TF over GST control)

**Q.** And the binding signal (ELF3)?
**A.** 1.05 fold enrichment (6-mer frequency, TF over GST control)

**Q.** And the binding signal (ETV1)?
**A.** 1.07 fold enrichment (6-mer frequency, TF over GST control)

**Q.** And the binding signal (ERF)?
**A.** 1.19 fold enrichment (6-mer frequency, TF over GST control)

**Q.** And the binding signal (ETV3L)?
**A.** 1.27 fold enrichment (6-mer frequency, TF over GST control)

**Q.** And the binding signal (ETS2)?
**A.** 1.21 fold enrichment (6-mer frequency, TF over GST control)

**Q.** And the binding signal (SPDEF)?
**A.** 1.24 fold enrichment (6-mer frequency, TF over GST control)

**Q.** What about the binding signal (ETV7) of the same sequence?
**A.** 1.15 fold enrichment (6-mer frequency, TF over GST control)

**Q.** What about the binding signal (ELF5) of the same sequence?
**A.** 1.17 fold enrichment (6-mer frequency, TF over GST control)

**Q.** And the binding signal (ETV3)?
**A.** 1.24 fold enrichment (6-mer frequency, TF over GST control)

**Q.** What about the binding signal (ETV6) of the same sequence?
**A.** 1.08 fold enrichment (6-mer frequency, TF over GST control)
